Holding throughout (details): mRNA level, 48 h; actives raise or lower the signal
Read-out in one assay: BCL2L11 (gene 10018)
Put plainly: LTEA_HepaRG_BCL2L11: Life Technologies and Expression Analysis (LTEA) Assay for Bcl-2 (BCL2L11) gene using HepaRG (AID 2283473). A digest of the protocol:
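BCL2L11 transcript levels are measured by Fluidigm qRT-PCR, normalized to three housekeeping genes. HepaRG cultures were plated 48 h, then treated 48 h with test chemical (top 100 uM, half-log, 0.5% DMSO vehicle); curves were fitted bidirectionally against DMSO.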

Read-out in assay [1]: Apolipoprotein A-V (APOA5) gene, APOA5 (gene 116519)
Put plainly: LTEA_HepaRG_APOA5: Life Technologies and Expression Analysis (LTEA) Assay for Apolipoprotein A-V (APOA5) gene using HepaRG (AID 2283474). A digest of the protocol:
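APOA5 transcript levels were quantified by qRT-PCR, normalized to three housekeeping genes, after 48 h chemical treatment of HepaRG cells (8 points, 100 uM maximum, half-log steps, 0.5% DMSO). Curves fitted in both directions against vehicle.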

Read-out in assay [2]: Apoptosis regulator Bcl-2 (Homo sapiens) (UniProt P10415)
Put plainly: LTEA_HepaRG_BCL2: Life Technologies and Expression Analysis (LTEA) Assay for Bcl-2 gene using HepaRG (AID 2283475). A digest of the protocol:
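Differentiated human HepaRG cells in serum-free induction medium exposed 48 h, in duplicate, to 8-point half-log series from 100 uM in 0.5% DMSO. BCL2 mRNA by qRT-PCR (TaqMan/Fluidigm), normalized to ACTB, GAPDH, POLR2A; bidirectional fit against DMSO.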

Read-out in assay [3]: Bcl-2 (BID) gene, BID (gene 637)
Put plainly: LTEA_HepaRG_BID: Life Technologies and Expression Analysis (LTEA) Assay for Bcl-2 (BID) gene using HepaRG (AID 2283476). A digest of the protocol: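 Gene expression by qRT-PCR in HepaRG cells after 48 h exposure, duplicate wells, eight half-log concentrations topping at 100 uM in 0.5% DMSO. Normalized to ACTB, GAPDH, POLR2A; bidirectional fitting relative to DMSO.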

Read-out in the next assay: Caspase-3 (Homo sapiens) (UniProt P42574)
Put plainly: LTEA_HepaRG_CASP3: Life Technologies and Expression Analysis (LTEA) Assay for cysteine-aspartic acid protease (CASP3) using HepaRG (AID 2283477). A digest of the protocol: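 Expression of CASP3 was quantified by TaqMan qRT-PCR against three housekeeping genes (ACTB, GAPDH, POLR2A), bidirectionally versus 0.5% DMSO. HepaRG cultures received compounds in duplicate, top 100 uM with half-log steps, for 48 h in serum-free induction medium.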

Read-out in assay [4]: Cytochrome P450 (CYP24A1), CYP24A1 (gene 1591)
Put plainly: LTEA_HepaRG_CYP24A1: Life Technologies and Expression Analysis (LTEA) Assay for Cytochrome P450 (CYP24A1) using HepaRG (AID 2283478). A digest of the protocol: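 mRNA of CYP24A1 quantified by TaqMan qRT-PCR (ACTB/GAPDH/POLR2A normalization) after 48 h chemical exposure of HepaRG cells, top concentration 100 uM, half-log steps, 0.5% DMSO vehicle, duplicates. Curves fitted bidirectionally against DMSO baseline.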

Read-out in assay [5]: Cytochrome P450 (CYP1A2), CYP1A2 (gene 1544)
Put plainly: LTEA_HepaRG_CYP1A2: Life Technologies and Expression Analysis (LTEA) Assay for Cytochrome P450 (CYP1A2) using HepaRG (AID 2283479). A digest of the protocol: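 CYP1A2 transcript measured by TaqMan qRT-PCR against three housekeeping genes after 48-hour chemical exposure of HepaRG cells. Eight-point half-log series topping at 100 uM in 0.5% DMSO, duplicates; gain or loss fitted relative to vehicle.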

Read-out in assay [6]: cysteine-aspartic acid protease (CASP8), CASP8 (gene 841)
Put plainly: LTEA_HepaRG_CASP8: Life Technologies and Expression Analysis (LTEA) Assay for cysteine-aspartic acid protease (CASP8) using HepaRG (AID 2283480). A digest of the protocol: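 HepaRG, 48 h exposure, duplicate wells; 8 conc, half-log from 100 uM, 0.5% DMSO. Serum-free induction medium. CASP8 mRNA by TaqMan qRT-PCR, norm. ACTB/GAPDH/POLR2A; gain/loss fitted vs DMSO.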

Read-out in assay [7]: Cytochrome P450 (CYP2B6), CYP2B6 (gene 1555)
Put plainly: LTEA_HepaRG_CYP2B6: Life Technologies and Expression Analysis (LTEA) Assay for Cytochrome P450 (CYP2B6) using HepaRG (AID 2283481). A digest of the protocol:
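CYP2B6 transcript level quantified by qRT-PCR against three housekeeping genes, fitted bidirectionally relative to DMSO. HepaRG cultures received chemicals for 48 h, 8-point half-log series from 100 uM in 0.5% DMSO, duplicate wells, serum-free induction medium.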

Read-out in assay [8]: Cytochrome P450 2C19 (Homo sapiens) (UniProt P33261)
Put plainly: LTEA_HepaRG_CYP2C19: Life Technologies and Expression Analysis (LTEA) Assay for CYP2C19 using HepaRG (AID 2283482). A digest of the protocol: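 CYP2C19 transcript levels by qRT-PCR, normalized to three housekeeping genes, in HepaRG cells after 48 h chemical exposure. Eight-point half-log series topping at 100 uM, 0.5% DMSO vehicle. Increases and decreases both fitted against DMSO.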

Read-out in a further assay: CYP2C8 (gene 1558)
Put plainly: LTEA_HepaRG_CYP2C8: Life Technologies and Expression Analysis (LTEA) Assay for CYP2C8 using HepaRG (AID 2283483). A digest of the protocol: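 CYP2C8 mRNA induction or loss, by qRT-PCR normalized to ACTB/GAPDH/POLR2A, is read in HepaRG cells after 48 h treatment. Concentrations run from 100 uM down in half-log dilutions, with 0.5% DMSO as vehicle and baseline.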

Read-out in another assay: CYP2C9 (gene 1559)
Put plainly: LTEA_HepaRG_CYP2C9: Life Technologies and Expression Analysis (LTEA) Assay for CYP2C9 using HepaRG (AID 2283484). A digest of the protocol: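 Cells plated 48 h, switched to serum-free induction medium, then treated in duplicate for 48 h at eight concentrations (max 100 uM, 0.5% DMSO). RNA then analysed by qRT-PCR for CYP2C9; curves fitted in both directions relative to DMSO.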

Read-out in another assay: CYP2E1 (gene 1571)
Put plainly: LTEA_HepaRG_CYP2E1: Life Technologies and Expression Analysis (LTEA) Assay for CYP2E1 using HepaRG (AID 2283485). A digest of the protocol: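 HepaRG cells, plated 48 h, then exposed 48 h in serum-free induction medium to eight half-log concentrations from 100 uM in 0.5% DMSO, duplicate. CYP2E1 mRNA by qRT-PCR, normalized to ACTB/GAPDH/POLR2A; bidirectional fit versus DMSO.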

Read-out in the next assay: CYP4A11 (gene 1579)
Put plainly: LTEA_HepaRG_CYP4A11: Life Technologies and Expression Analysis (LTEA) Assay for CYP4A11 using HepaRG (AID 2283486). A digest of the protocol: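 Readout is CYP4A11 transcript level by qRT-PCR, normalized to three housekeeping genes and fitted bidirectionally against 0.5% DMSO. Human HepaRG cells were treated 48 h, in duplicate, with an 8-point half-log series topping at 100 uM.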

Read-out in assay [9]: Cytochrome P450 3A4 (Homo sapiens) (UniProt P08684)
Put plainly: LTEA_HepaRG_CYP3A4: Life Technologies and Expression Analysis (LTEA) Assay for CYP3A4 using HepaRG (AID 2283487). A digest of the protocol: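 In a human hepatic line (HepaRG), duplicate wells were treated 48 h with up to 100 uM chemical in half-log dilutions. Endpoint: CYP3A4 mRNA induction or loss relative to 0.5% DMSO vehicle, by qRT-PCR.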

Read-out in assay [10]: DNA damage-inducible transcript 3 (DDIT3), DDIT3 (gene 1649)
Put plainly: LTEA_HepaRG_DDIT3: Life Technologies and Expression Analysis (LTEA) Assay for DNA damage-inducible transcript 3 (DDIT3) using HepaRG (AID 2283488). A digest of the protocol:
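HepaRG cells, 48 h after plating, exposed 48 h in serum-free induction medium to 8 half-log concentrations up to 100 uM in 0.5% DMSO, in duplicate. DDIT3 mRNA measured by TaqMan qRT-PCR, normalized to ACTB, GAPDH and POLR2A. Fitted bidirectionally against DMSO.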

Read-out in assay [11]: Pro-epidermal growth factor (Homo sapiens) (UniProt P01133)
Put plainly: LTEA_HepaRG_EGF: Life Technologies and Expression Analysis (LTEA) Assay for Epidermal growth factor (EGF) using HepaRG (AID 2283489). A digest of the protocol:
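EGF transcript measured by Fluidigm TaqMan qRT-PCR with three housekeeping genes for normalization, 48 h after dosing HepaRG cultures in duplicate (top 100 uM, half-log steps, 0.5% DMSO vehicle). Gain or loss relative to DMSO fitted.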

Read-out in assay [12]: Early growth response protein 1 (EGR1) transcription factor, EGR1 (gene 1958)
Put plainly: LTEA_HepaRG_EGR1: Life Technologies and Expression Analysis (LTEA) Assay for Early growth response protein 1 (EGR1) transcription factor using HepaRG (AID 2283490). A digest of the protocol:
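Read-out is EGR1 mRNA level by qRT-PCR, normalized to three housekeeping genes and analysed for gain or loss of signal against 0.5% DMSO. Source cells: human HepaRG, treated 48 h at up to 100 uM in half-log dilutions.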

Read-out in assay [13]: Ezrin (EZR), EZR (gene 7430)
Put plainly: LTEA_HepaRG_EZR: Life Technologies and Expression Analysis (LTEA) Assay for Ezrin (EZR) using HepaRG (AID 2283491). A digest of the protocol:
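Gain or loss of EZR mRNA is scored relative to 0.5% DMSO in human HepaRG cultures treated 48 h with test chemicals in duplicate, eight half-log concentrations from 100 uM.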

Read-out in assay [14]: Cytochrome P450 3A7 (Homo sapiens) (UniProt P24462)
Put plainly: LTEA_HepaRG_CYP3A7: Life Technologies and Expression Analysis (LTEA) Assay for CYP3A7 using HepaRG (AID 2283492). A digest of the protocol: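 CYP3A7 transcript measured by qRT-PCR (ACTB, GAPDH, POLR2A normalization) after 48 h chemical exposure of HepaRG cells in duplicate. Eight half-log concentrations, maximum 100 uM, 0.5% DMSO vehicle; bidirectional curve fitting against DMSO baseline.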

Structures are written as SMILES. Activity calls are given as the source filed them. Rule for the calls: active = hit-call score of the fitted dose curve at least 0.9, where 1 is the maximum; inactive = score below 0.9.

This note sets out measurements from PubChem BioAssay (EPA / NIEHS).

Chain of Caspase-3 (Homo sapiens) (P42574 whole entry, looked up): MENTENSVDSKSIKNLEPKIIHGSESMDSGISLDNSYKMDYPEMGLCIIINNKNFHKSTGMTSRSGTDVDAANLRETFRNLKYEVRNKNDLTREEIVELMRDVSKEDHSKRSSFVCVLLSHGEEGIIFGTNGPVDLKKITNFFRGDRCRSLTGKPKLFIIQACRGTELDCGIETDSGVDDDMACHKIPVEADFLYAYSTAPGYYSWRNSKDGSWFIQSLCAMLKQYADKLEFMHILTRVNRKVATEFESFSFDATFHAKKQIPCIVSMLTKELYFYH
Chain of Cytochrome P450 3A7 (Homo sapiens) (P24462 whole entry, looked up): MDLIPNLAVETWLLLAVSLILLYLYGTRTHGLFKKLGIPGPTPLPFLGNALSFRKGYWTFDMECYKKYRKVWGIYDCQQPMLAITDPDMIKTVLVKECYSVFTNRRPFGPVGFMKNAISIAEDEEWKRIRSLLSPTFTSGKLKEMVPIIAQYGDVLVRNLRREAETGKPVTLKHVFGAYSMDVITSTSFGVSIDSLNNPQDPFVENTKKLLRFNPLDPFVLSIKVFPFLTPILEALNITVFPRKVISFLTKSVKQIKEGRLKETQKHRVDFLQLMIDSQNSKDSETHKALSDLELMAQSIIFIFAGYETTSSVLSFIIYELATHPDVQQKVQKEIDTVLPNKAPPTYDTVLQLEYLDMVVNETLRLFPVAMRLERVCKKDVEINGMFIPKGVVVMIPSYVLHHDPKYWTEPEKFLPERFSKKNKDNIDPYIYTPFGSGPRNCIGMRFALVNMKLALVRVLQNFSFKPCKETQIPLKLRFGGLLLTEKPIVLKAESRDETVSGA
Chain of Cytochrome P450 2C19 (Homo sapiens) (P33261 whole entry, looked up): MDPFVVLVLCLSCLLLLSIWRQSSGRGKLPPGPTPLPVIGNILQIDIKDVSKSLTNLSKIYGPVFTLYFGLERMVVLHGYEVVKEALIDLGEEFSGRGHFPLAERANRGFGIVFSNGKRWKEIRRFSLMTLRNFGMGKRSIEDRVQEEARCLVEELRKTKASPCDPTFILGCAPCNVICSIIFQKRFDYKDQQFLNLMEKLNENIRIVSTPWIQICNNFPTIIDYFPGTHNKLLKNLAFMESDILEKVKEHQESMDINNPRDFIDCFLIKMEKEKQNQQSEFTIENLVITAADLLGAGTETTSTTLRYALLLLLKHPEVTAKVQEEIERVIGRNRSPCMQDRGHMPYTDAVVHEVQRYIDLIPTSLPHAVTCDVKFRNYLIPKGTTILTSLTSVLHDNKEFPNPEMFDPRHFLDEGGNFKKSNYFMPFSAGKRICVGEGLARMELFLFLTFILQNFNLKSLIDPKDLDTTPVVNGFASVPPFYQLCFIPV
Chain of Cytochrome P450 3A4 (Homo sapiens) (P08684 whole entry, looked up): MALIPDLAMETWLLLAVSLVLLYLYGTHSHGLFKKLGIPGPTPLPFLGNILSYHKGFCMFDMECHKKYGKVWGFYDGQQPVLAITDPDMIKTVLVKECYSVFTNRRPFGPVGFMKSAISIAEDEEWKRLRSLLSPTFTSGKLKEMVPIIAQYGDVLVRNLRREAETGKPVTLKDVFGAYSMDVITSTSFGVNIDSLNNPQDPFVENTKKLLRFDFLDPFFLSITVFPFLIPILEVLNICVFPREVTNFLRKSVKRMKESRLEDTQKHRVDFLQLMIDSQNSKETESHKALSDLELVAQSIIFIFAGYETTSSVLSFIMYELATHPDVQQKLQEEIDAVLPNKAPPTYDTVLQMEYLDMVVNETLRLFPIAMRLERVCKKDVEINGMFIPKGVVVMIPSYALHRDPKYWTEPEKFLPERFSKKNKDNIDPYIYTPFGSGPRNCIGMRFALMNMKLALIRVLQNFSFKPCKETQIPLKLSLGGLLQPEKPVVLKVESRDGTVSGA
Chain of Apoptosis regulator Bcl-2 (Homo sapiens) (P10415 whole entry, looked up): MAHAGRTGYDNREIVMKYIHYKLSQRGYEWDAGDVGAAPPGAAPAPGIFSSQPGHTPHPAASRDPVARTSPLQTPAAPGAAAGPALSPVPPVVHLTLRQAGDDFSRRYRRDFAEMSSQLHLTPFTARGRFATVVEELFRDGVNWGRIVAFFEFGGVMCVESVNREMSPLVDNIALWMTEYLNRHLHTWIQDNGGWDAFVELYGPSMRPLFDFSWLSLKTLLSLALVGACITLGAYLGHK

For the molecule `CC(C)=CCCC(C)=CC=O`, the call (in the assay with BCL2L11 (gene 10018); in assay [1]; in assay [2]; in [3]; with Caspase-3 (Homo sapiens); in [4]) was inactive. In addition, the call (in assay [5]; in assay [6]; in assay [8]; in the assay with CYP2C8 (gene 1558); in the assay with CYP2C9 (gene 1559); with CYP2E1 (gene 1571)) was inactive. Further, the call (with CYP4A11 (gene 1579); in assay [9]; in assay [10]; in assay [11]; in [12]; in assay [13]) was inactive. Moreover, in assay [14], the call was inactive. Also, the AC50 in assay [7] was 50 µM (active).

As for `CC/C(=C\C(=N/O)C(N)=O)C(C)[N+](=O)[O-]` (stereo not given), the molecule was called inactive (with BCL2L11 (gene 10018); in assay [1]; in [2]; in [3]; with Caspase-3 (Homo sapiens); in [4]). Further, the outcome (in assay [6]; in assay [7]; in assay [8]; in the assay with CYP2C8 (gene 1558); with CYP2C9 (gene 1559); with CYP2E1 (gene 1571)) was inactive. Also, the call (with CYP4A11 (gene 1579); in assay [9]; in assay [10]; in assay [11]; in assay [12]; in assay [13]) was inactive. The call in [14] was inactive. In addition, in assay [5], the AC50 is 26.5 µM (active).

As for `COc1ccc(-n2nc(C(F)F)cc2-c2ccc(S(C)=O)cc2)cc1` (stereo not given), the molecule was called inactive (in the assay with BCL2L11 (gene 10018); in assay [1]; in [2]; in assay [3]; with Caspase-3 (Homo sapiens); in assay [4]). In addition, the molecule was called inactive (in [6]; with CYP2C8 (gene 1558); with CYP2C9 (gene 1559); in assay [10]; in [11]; in assay [12]). Also, the molecule was classed as inactive in [13]. Also, the AC50 in assay [5] was 50 µM (active); in assay [7] it was 13.4 µM (active); in assay [8], 26.8 µM (active); in the assay with CYP2E1 (gene 1571), 25 µM (active); with CYP4A11 (gene 1579) it was 68.8 µM (active); in [9], 17.1 µM (active). Further, the AC50 in [14] is 19.3 µM (active).
